A short description of assay [1]: AP1 Signaling Pathway (AID 357). Also: % is scaled to controls: 0 for no effect and ±100 for the full control effect. The settings on record: ME-180 AP-1-bla reporter, EGF-induced, beta-lactamase ratio, 5 h; at 17.2 µM (top of the series) unless noted. The method in brief: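 ME-180 cells with beta-lactamase reporter under AP-1 response element, stimulated with EC50 EGF; compounds tested in titration series, 5 h at 37 °C. CCF4 substrate added 2.5 h at room temperature; 460/530 nm emission ratio gave %activity and AC50.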

Assay [2] in a line: NFAT Signaling Pathway (AID 444).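 Also: carbachol stimulus at about its EC50 of 1 µM final; % is scaled to controls: 0 for no effect and ±100 for the full control effect.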 The note with it: Jurkat NFAT-bla M1, carbachol, beta-lactamase ratio, 5 h; at 17.2 µM (top of the series) unless noted. The method in brief:
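Jurkat cells with NFAT-driven β-lactamase reporter and co-expressed M1 receptor, stimulated with carbachol (final 1 uM, ~EC50), compound titration, 5 h at 37 °C. CCF4 loaded 1 h at RT; 460/530 nm ratio gave %activity and AC50.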

Assay [3] can be described thus: Stat Signaling Pathway (AID 446).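 Also: ME-180 cervical cancer cells given 40 pM IL-6 alongside compound; SIE-controlled beta-lactamase reporter measured as 460/530 nm FRET emission ratio; % is scaled to controls: 0 for no effect and ±100 for the full control effect.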 The settings on record: ME-180 SIE beta-lactamase reporter, IL-6 stimulated, 5 h; at 17.2 µM (top of the series) unless noted. The procedure, abridged:
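FRET read-out (405 nm excitation, 460/530 nm emission) of a beta-lactamase reporter under a STAT-inducible element in ME-180 cervical carcinoma cells. Cells with compound receive 40 pM IL-6 for 5 h. Values are normalised to AC90 stimulation and AC90 JAK-inhibitor controls.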

Assay [4] has as its target Glucocorticoid receptor (Homo sapiens) (UniProt P04150). Description: GR-GFP Redistribution (AID 450;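 active = compounds whose dose series gives a full or clear partial fitted curve of increased nuclear translocation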; also: potency is read from the fitted curve at half-maximal effect).
Assay [5] is described as follows: qHTS Assay for Identification of Small Molecule Agonists for Hypoxia Response Element Signaling Pathway (AID 914; active = well fitted activation curve with a large enough effect in the signal ratio, with a control signal flat, not every such curve was filed as active; the % refers to the signal ratio; also: potency is read from the fitted curve at half-maximal effect; as to activation: % of control where 0% means no effect). The settings on record: ME-180 (cervical carcinoma) HRE-bla reporter, beta-lactamase ratio, CoCl2, 17 h; activation: stronger effect = higher value. The procedure, abridged:
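Read-out: CCF4 FRET ratio of 460nm to 530nm emission (excitation 405nm) after 2.5 hours at room temperature, taken from HRE-bla ME-180 cells that had been exposed to compound and EC50 CoCl2 for 17 hours.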
In general terms: In qHTS, concentration-response curves come from the screen itself.

Unmarked numbers belong to inactive results. Inconclusive results are not listed. The source made the active and inactive calls. Unless noted, calls follow the shape of the dose curve; as a rule, active = well fitted curve in either direction with a large enough effect (not every such curve was filed as active); inconclusive = small, poorly fitted or top-dose-only effect, or another doubt; inactive = flat fitted curve, though single readings scatter.

Glucocorticoid receptor (Homo sapiens), sequence (P04150 whole entry, looked up): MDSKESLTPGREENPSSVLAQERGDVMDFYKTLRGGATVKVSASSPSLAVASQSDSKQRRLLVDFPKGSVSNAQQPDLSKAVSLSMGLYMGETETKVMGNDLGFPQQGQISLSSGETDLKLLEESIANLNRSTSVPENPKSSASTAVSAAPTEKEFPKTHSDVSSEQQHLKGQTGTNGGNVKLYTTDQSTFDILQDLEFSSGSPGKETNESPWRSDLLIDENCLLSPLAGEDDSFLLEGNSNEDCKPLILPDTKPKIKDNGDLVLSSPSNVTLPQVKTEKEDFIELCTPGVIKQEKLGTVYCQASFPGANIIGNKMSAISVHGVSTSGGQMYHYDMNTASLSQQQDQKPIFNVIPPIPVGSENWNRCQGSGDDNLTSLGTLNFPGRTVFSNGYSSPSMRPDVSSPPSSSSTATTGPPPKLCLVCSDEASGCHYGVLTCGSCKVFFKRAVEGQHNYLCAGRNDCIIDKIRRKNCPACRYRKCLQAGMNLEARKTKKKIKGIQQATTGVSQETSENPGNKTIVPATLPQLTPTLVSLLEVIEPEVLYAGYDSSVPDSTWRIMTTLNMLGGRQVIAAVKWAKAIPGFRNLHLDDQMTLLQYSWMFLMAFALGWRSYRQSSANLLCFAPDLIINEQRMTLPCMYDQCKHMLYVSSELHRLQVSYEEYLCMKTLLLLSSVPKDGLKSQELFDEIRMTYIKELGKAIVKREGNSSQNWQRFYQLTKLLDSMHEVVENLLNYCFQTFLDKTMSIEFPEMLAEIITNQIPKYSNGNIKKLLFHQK

Regarding `N#CC12CCCCC1CC1CCCCC1(C#N)N2Cc1cccnc1` (stereo not given), the activity change, negative = inhibition in assay [1] was 11.8%; in assay [2] it was -6.79%. The activity, negative = inhibition in assay [3] was 4.8%. For the same compound, in assay [4], the Potency is more than 20.6 µM. In assay [5], the activation was 9.28%.
For `Oc1ccccc1CNn1cnnc1`, the activity change, negative = inhibition was -0.712% in assay [1] and 15.6% in assay [2]. The activity, negative = inhibition in assay [3] is 4.83%. The Potency in assay [4] is more than 20.6 µM. For the same compound, the activation in assay [5] was 7.68%.
Consider `COc1ccc(C2CC(C(F)(F)F)n3ncc(C(=O)Nc4cccc(O)c4)c3N2)cc1OC` (stereo not given), for which the activity change, negative = inhibition was -24.1% in assay [1] and -0.0394% in assay [2]. Besides, the activity, negative = inhibition in assay [3] was -21.1%. In assay [4], the Potency is more than 20.6 µM. Moreover, the activation in assay [5] was -22.3%.
The corresponding values for `O=C(O)C(Cc1c[nH]c2ccccc12)NS(=O)(=O)c1cccc2nsnc12` (stereo not given) are 4.19%, 3.61%, 6.46%, more than 20.6 µM and -7.91%.
For `COc1ccc(C(=O)C2CCCCC2=O)cc1` (stereo not given), the activity change, negative = inhibition was 2.34% in assay [1] and -0.888% in assay [2]. Also, the activity, negative = inhibition in assay [3] was 8.28%. Further, the Potency in assay [4] was more than 20.6 µM. In addition, in assay [5], the activation is 5.32%.
As to `COC(=O)C(NC(C)=O)(Nc1nc2c(s1)CCCC2)C(F)(F)F` (stereo not given), the activity change, negative = inhibition in assay [1] is 1.18%; in assay [2], -2.64%. Besides, in assay [3], the activity, negative = inhibition is -8.22%. In addition, the Potency in assay [4] was more than 20.6 µM. The activation in assay [5] was -17%.
As for `CCOc1ccc(-c2nnc3sc(-c4ccccc4OC)nn23)cc1`, the results for the activity change, negative = inhibition in assay [1] and in assay [2] were 18% and -19.8%, respectively. Also, the activity, negative = inhibition in assay [3] was 5.75%. For the same compound, in assay [4], the Potency was more than 20.6 µM. Also, the activation in assay [5] was -10.9%.
Take `Cc1sc(-n2c(C)ccc2C)c(C#N)c1C`: the activity change, negative = inhibition was -5.35% in assay [1] and -9.11% in assay [2]. Further, the activity, negative = inhibition in assay [3] was 0.959%. In assay [4], the Potency was more than 20.6 µM. Also, the activation in assay [5] was 5.91%.
The corresponding values for `CC(C)c1nc(N2CCOCC2)c(C#N)c2c1COC(C)(C)C2` are -19.1%, -4.43%, 11.9%, more than 20.6 µM and -24.7%.
As for `CCCC(CCC(=O)Nc1ccc(C(=O)OCC)cc1)C(=O)O` (stereo not given), the activity change, negative = inhibition in assay [1] is 4.36%; in assay [2], 0.831%. In addition, the activity, negative = inhibition in assay [3] was 3.58%. Moreover, in assay [4], the Potency is more than 20.6 µM. For the same compound, the activation in assay [5] is 10%.
The corresponding values for `COc1ccccc1C1/C(=C(\O)c2ccc3c(c2)OCCO3)C(=O)C(=O)N1CCCN(C)C` (stereo not given) are 8.19%, -5.11%, 4.48%, more than 20.6 µM and -1.93%.
The corresponding values for `C=C(C)CN(CC)CCC(=O)Nc1ccc(OC)cc1OC` are -7.43%, 3.18%, 6.14%, more than 20.6 µM and -8.71%.
As to `CC(C)OCCCNc1ncnc2c1cnn2-c1ccccc1`, the values for the activity change, negative = inhibition in assay [1] and in assay [2] were -19.6% and 12.4%, respectively. Further, the activity, negative = inhibition in assay [3] was -0.244%. The Potency in assay [4] is more than 20.6 µM. For the same compound, in assay [5], the activation was -23.4%.
The corresponding values for `Fc1ccc(-c2cnc[nH]2)cc1` are 3.07%, -3.45%, -3.45%, more than 20.6 µM and 14%.
The corresponding values for `O=C(O)CC(NC(=O)COc1ccc(Cl)cc1Cl)C(=O)O` (stereo not given) are 7.75%, 6.45%, 1.25%, more than 20.6 µM and 3.63%.
With `CCOc1ccc(Cn2c(O)cc(=O)[nH]c2=O)cc1`, the activity change, negative = inhibition is 11.9% in assay [1] and 2.3% in assay [2]. The activity, negative = inhibition in assay [3] is 5.06%. Besides, the Potency in assay [4] was more than 20.6 µM. Also, in assay [5], the activation is 5.51%.
The corresponding values for `Cn1ccnc1SCCC#N` are -0.27%, -6.48%, 5.85%, more than 20.6 µM and 14%.
The corresponding values for `COC(=O)/C(C#N)=C1/SC=C(C)N1c1ccccc1` are 1.21%, 3.89%, 4.42%, more than 20.6 µM and -6.52%.
`CCN(CC)Cc1c(O)ccc2c(C)c(CC(=O)OC)c(=O)oc12`: the activity change, negative = inhibition in assay [1] is 14.2%; in assay [2], 25.4%. Besides, the activity, negative = inhibition in assay [3] is 8.46%. For the same compound, the Potency in assay [4] was more than 20.6 µM; in assay [5], 10 µM (active).
In the case of `COc1ccc2c(c1)c(C(=O)CN1CCOCC1)c(C)n2C`, the activity change, negative = inhibition in assay [1] was 12%; in assay [2], 0.787%. Moreover, in assay [3], the activity, negative = inhibition was 10.6%. Besides, in assay [4], the Potency was more than 20.6 µM. The activation in assay [5] is 8.25%.
The corresponding values for `COc1ccc2c(C)nc(Nc3nc(C)cc(C)n3)nc2c1` are -4.83%, -4.96%, 7.03%, more than 20.6 µM and -6.59%.
The corresponding values for `CCn1c(-c2ccco2)n[nH]c1=S` are 14%, 4.37%, 4.5%, more than 20.6 µM and 13.1%.
The corresponding values for `CN(CCNC(=O)c1ccc(/C=N/O)nc1)Cc1ccccc1` are 0.297%, -21.1%, -0.957%, more than 20.6 µM and 9.65%.

Values taken from PubChem BioAssay (NCATS).
